The sample as a whole holds a higher share of hits than the screen did.
IDE exosite inh: displaces the probe from the exo-site of human IDE | P14735 | purified IDE, FL-6b probe fluorescence polarization; hits give low values | z-score at 20 µM | 17,000 compounds, 6.3% hits;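 active = z-score of -3 or lower, meaning strong loss of probe binding signal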;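 also: His-tagged human IDE residues 42-1019 made in E. coli with 30 nM FL-6b probe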
Target sequence (P14735 42-1019 limits assumed): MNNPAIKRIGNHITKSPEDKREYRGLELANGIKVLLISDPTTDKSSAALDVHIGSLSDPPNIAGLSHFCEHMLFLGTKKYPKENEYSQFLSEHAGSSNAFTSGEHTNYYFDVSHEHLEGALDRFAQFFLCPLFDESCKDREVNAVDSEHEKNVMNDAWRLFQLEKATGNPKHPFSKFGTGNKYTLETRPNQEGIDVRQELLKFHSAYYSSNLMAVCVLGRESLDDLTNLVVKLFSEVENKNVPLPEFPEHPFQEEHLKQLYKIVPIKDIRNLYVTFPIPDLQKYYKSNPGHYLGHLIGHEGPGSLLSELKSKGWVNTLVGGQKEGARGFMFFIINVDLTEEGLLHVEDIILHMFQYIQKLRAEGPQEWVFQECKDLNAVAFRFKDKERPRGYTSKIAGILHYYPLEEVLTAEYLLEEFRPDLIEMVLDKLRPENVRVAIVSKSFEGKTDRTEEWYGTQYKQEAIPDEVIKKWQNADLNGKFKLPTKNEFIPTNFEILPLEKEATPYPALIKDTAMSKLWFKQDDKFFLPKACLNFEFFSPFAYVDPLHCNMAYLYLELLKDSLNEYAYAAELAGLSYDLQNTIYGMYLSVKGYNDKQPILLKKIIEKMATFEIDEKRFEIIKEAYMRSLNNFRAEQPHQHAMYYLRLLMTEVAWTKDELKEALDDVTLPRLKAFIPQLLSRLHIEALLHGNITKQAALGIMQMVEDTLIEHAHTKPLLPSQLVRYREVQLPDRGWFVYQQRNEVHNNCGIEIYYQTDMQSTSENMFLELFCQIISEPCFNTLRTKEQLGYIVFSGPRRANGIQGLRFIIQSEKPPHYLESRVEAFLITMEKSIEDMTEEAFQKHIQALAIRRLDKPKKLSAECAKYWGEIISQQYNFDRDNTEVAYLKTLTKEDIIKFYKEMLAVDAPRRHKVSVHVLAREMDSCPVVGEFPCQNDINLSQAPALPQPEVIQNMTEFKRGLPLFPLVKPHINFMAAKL
Starred values were filed as active, the others as inactive; ! = repeats disagree.

SMILES	IDE exosite inh
C[C@@H]1CCn2cc(nn2)COC[C@H](Cc2ccccc2)NC1=O	0.037
O=C(c1ccc(F)cc1)N1CC(=O)N2[C@H](CO)[C@H](c3ccc(C#CC4CCCCC4)cc3)[C@@H]2C1	4.2
Cc1cccc(-c2ccc([C@H]3[C@@H](CO)N4CCCCN(C(=O)c5cccnc5)C[C@@H]34)cc2)c1	-0.85
COCC(=O)NC[C@@H]1N[C@@H](CO)[C@H]1c1ccc(-c2ccccc2F)cc1	-3.8*
COc1ccc2c3c([nH]c2c1)[C@@H](CO)N(C(=O)CN(C)C)CC31CN(C(=O)c2cccnc2)C1	-1.4
COc1cccc(-c2ccc([C@H]3[C@@H](C#N)N(C(=O)c4ccccn4)[C@H]3CO)cc2)c1	-3.8*
O=S(=O)(Cc1ccccc1)N1CCCCN2[C@H](CO)[C@H](c3ccc(C#Cc4ccccc4)cc3)[C@H]2C1	4
CO[C@@H]1CN(C)C(=O)c2cc(NC(=O)c3cnccn3)ccc2OC[C@H](C)NC[C@@H]1C	-0.39
O=C1[C@H](Cc2ccc(C(F)(F)F)cc2)CCn2nncc2COC[C@H]2CCCCN12	2.4
OC[C@H]1[C@@H](c2ccc(-c3cccnc3)cc2)[C@@H]2CN(CC3CC3)CCCCN12	-1.3
O=C(C1CCCCC1)N1CC(=O)N2[C@H](CO)[C@H](c3ccc(C#Cc4cccc(F)c4)cc3)[C@H]2C1	-2.9
CO[C@@H](C(=O)N(C)C[C@@H]1OCc2ccccc2-c2ccccc2C(=O)N([C@H](C)CO)C[C@@H]1C)c1ccccc1	1.6
O=C(CN1CCOCC1)N1CC(=O)N2[C@@H](CO)[C@H](c3ccc(-c4cccc(F)c4)cc3)[C@@H]2C1	-0.23
CS(=O)(=O)N1[C@@H]2CNC[C@H]1C2c1ccc(-c2ccccc2)cc1 (stereo partly specified)	1.6
COc1ccc2c3c([nH]c2c1)[C@H](CO)N(Cc1ccncc1)CC31CN(C(=O)CN(C)C)C1	-0.94
COc1cccc(-c2ccc([C@H]3[C@@H](CO)N4C(=O)CN(C(=O)C5CC5)C[C@@H]34)cc2)c1	-6.5*
O=C(C[C@@H]1C=C[C@H](NC(=O)Nc2ccc3c(c2)OCO3)[C@H](CO)O1)NCCCN1CCOCC1	1.6
COc1ccccc1NC(=O)N1CC(=O)N2[C@H](C1)[C@H](c1ccc(-c3cccc(C)c3)cc1)[C@@H]2CO	-1.8
O=C(Cc1ccccn1)N1CC(=O)N2[C@@H](CO)[C@H](c3ccc(-c4ccccc4)cc3)[C@@H]2C1	-1.5
C/C=C/c1ccc([C@H]2[C@@H](CNCC)N(c3nc(C)c(C)s3)[C@H]2CO)cc1	-0.61
O=C(c1cnccn1)N1CC(=O)N2[C@H](CO)[C@H](c3ccc(C#CC4CCCCC4)cc3)[C@@H]2C1	0.18
C[C@@H]1CN([C@@H](C)CO)C(=O)c2cc(N(C)C)ccc2O[C@@H](C)CCCCO[C@H]1CN(C)S(=O)(=O)c1cn(C)cn1	0.67
O=C(CC1CC1)N1CC(=O)N2[C@@H](CO)[C@@H](c3ccc(C#Cc4cccc(F)c4)cc3)[C@@H]2C1	-0.61
CCC(=O)N1[C@@H](CO)[C@H](c2ccccc2)[C@@H]1CNC(=O)CN1CCOCC1	2.9
OC[C@@H]1[C@H](c2ccc(-c3ccc(F)cc3)cc2)[C@@H]2CN(Cc3ccncc3)CCCCN12	4.4
SMILES	IDE exosite inh
O=C(Cc1ccccc1)N1CC[C@H]2[C@H](CO)Nc3ccc(C4=CCCCC4)cc3[C@H]21	2.8
N#C[C@H]1[C@@H](c2ccc(C#Cc3ccccc3F)cc2)[C@@H](CO)N1C(=O)C1CCOCC1	-3.7*
COc1cccc(NC(=O)Nc2ccc3c(c2)C(=O)N(C)C[C@H](OC)[C@H](C)CN[C@@H](C)CO3)c1	-1.9
O=C(Nc1cccc(F)c1)N1[C@@H]2CNC[C@H]1C2c1ccc(-c2cncnc2)cc1 (stereo partly specified)	-2.7
O=C(Cc1cccnc1)N1[C@H](CO)[C@H](c2ccccc2)[C@H]1CNCC1CCC1	-0.16
N#Cc1cccc(-c2ccc3c(c2)[C@H]2[C@H](CCN2C(=O)CN2CCOCC2)[C@H](CO)N3)c1	0.75
Cc1cccc(-c2ccc([C@H]3[C@@H](CO)N4CCCCN(C(=O)c5ccc6c(c5)OCO6)C[C@H]34)cc2)c1	-8.1*
O=C(Nc1ccccc1F)N1CC(=O)N2[C@H](CO)[C@@H](c3ccc(-c4cccnc4)cc3)[C@H]2C1	-1.1
CN1C(=O)c2cc(NC(=O)Cc3cccs3)ccc2OC[C@@H]2O[C@H](CC(=O)NCCCN3CCOCC3)CC[C@H]21	0.06
CCC(=O)N1[C@H](CO)[C@@H](c2ccc(/C=C/c3ccccc3)cc2)C12CN(S(C)(=O)=O)C2	-7.4*
O=C(Cc1ccccc1)N1CC(=O)N2[C@H](C1)[C@H](c1ccc(C#CCc3ccccc3)cc1)[C@@H]2CO	-3.6*
COCC(=O)NC[C@H]1N[C@H](CO)[C@@H]1c1ccc(-c2ccccc2)cc1	-0.6
C[C@@H]1CCCCO[C@@H](CN(C)S(=O)(=O)c2cn(C)cn2)[C@@H](C)CN([C@H](C)CO)C(=O)c2cc(NC(=O)Nc3cccc4ccccc34)ccc2O1	-1.1
N#C[C@@H]1[C@@H](c2ccccc2)[C@@H](CO)N1S(=O)(=O)Cc1ccccc1	0.68
